According to PubChem BioAssay AID1159580 (chemical genetic matrix, 2015):
Out of some 5,500 compounds screened, about 2,000 (36%) were called active. Not shown: some 18% with an inconclusive outcome. No stated cut-off is given here; in the data, active means normalized growth mostly below about 0.91 (no sharp cut-off); inconclusive means no clear call, values can overlap the other calls; inactive means mostly above about 0.92. The list shows a part of the results.

Assay: chemical genetic growth profiling, strain panel (AID 1159580);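 further: tested at 20 µM; growth read once vehicle control cultures reached saturation at 30 °C; 1 = growth at the plate median or of vehicle wells; lower values mean less growth of the strain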
Details: S. cerevisiae deletion strains, growth OD
[1] = locus YAR019C, strain CDC15, hits give low values
[2] = locus YBL105C, strain PKC1, hits give low values
[3] = locus YBR135W, strain CKS1, hits give low values
[4] = locus YBR136W, strain MEC1, hits give low values
[5] = locus YBR160W, strain CDC28, hits give low values
[6] = locus YDL017W, strain CDC7, hits give low values
[7] = locus YDL028C, strain MPS1, hits give low values
[8] = locus YDL101C, strain DUN1, hits give low values
[9] = locus YDL108W, strain KIN28, hits give low values
[10] = locus YDL132W, strain cdc53, hits give low values
[11] = locus YDL214C, strain PRR2, hits give low values
[12] = locus YDR052C, strain DBF4, hits give low values
[13] = locus YDR054C, strain cdc34, hits give low values
[14] = locus YDR226W, strain ADK1, hits give low values
[15] = locus YDR477W, strain SNF1, hits give low values
[16] = locus YER123W, strain YCK3, hits give low values
[17] = locus YER133W, strain GLC7, hits give low values
[18] = locus YFL009W, strain cdc4, hits give low values
[19] = locus YFL029C, strain CAK1, hits give low values
[20] = locus YFR003C, strain YPI1, hits give low values
[21] = locus YFR019W, strain FAB1, hits give low values
[22] = locus YFR028C, strain CDC14, hits give low values
[23] = locus YGR040W, strain KSS1, hits give low values
[24] = locus YGR052W, strain FMP48, hits give low values
[25] = locus YGR092W, strain DBF2, hits give low values
[26] = locus YHR030C, strain SLT2, hits give low values
[27] = locus YHR079C, strain IRE1, hits give low values
[28] = locus YHR082C, strain KSP1, hits give low values
[29] = locus YHR205W, strain SCH9, hits give low values
[30] = locus YIL147C, strain SLN1, hits give low values
[31] = locus YJL095W, strain BCK1, hits give low values
[32] = locus YJL128C, strain PBS2, hits give low values
[33] = locus YJL157C, strain FAR1, hits give low values
[34] = locus YJR016C, strain ILV3, hits give low values
[35] = locus YJR066W, strain TOR1 (second series), hits give low values
[36] = locus YJR066W, strain TOR1, hits give low values
[37] = locus YKL048C, strain ELM1, hits give low values
[38] = locus YKL067W, strain YNK1, hits give low values
[39] = locus YKL101W, strain HSL1, hits give low values
[40] = locus YKL193C, strain SDS22, hits give low values
[41] = locus YKL203C, strain TOR2, hits give low values
[42] = locus YLR113W, strain HOG1, hits give low values
[43] = locus YLR133W, strain CKI1, hits give low values
[44] = locus YLR403W, strain SFP1, hits give low values
[45] = locus YML070W, strain DAK1, hits give low values
[46] = locus YMR001C, strain CDC5, hits give low values
[47] = locus YMR205C, strain PFK2 (second series), hits give low values
[48] = locus YMR277W, strain FCP1, hits give low values
[49] = locus YNL006W, strain LST8, hits give low values
[50] = locus YNL020C, strain ARK1, hits give low values
[51] = locus YNL161W, strain CBK1, hits give low values
[52] = locus YNL183C, strain NPR1, hits give low values
[53] = locus YNL207W, strain RIO2, hits give low values
[54] = locus YNL222W, strain SSU72, hits give low values
[55] = locus YNL307C, strain MCK1 (second series), hits give low values
[56] = locus YOL078W, strain AVO1, hits give low values
[57] = locus YOL136C, strain PFK27, hits give low values
[58] = locus YOR061W, strain CKA2, hits give low values
[59] = locus YOR119C, strain RIO1, hits give low values
[60] = locus YOR231W, strain MKK1, hits give low values
[61] = locus YOR329C, strain SCD5, hits give low values
[62] = locus YPL031C, strain PHO85, hits give low values
[63] = locus YPL153C, strain RAD53, hits give low values
[64] = locus YPL204W, strain HRR25, hits give low values
[65] = locus YPL209C, strain IPL1, hits give low values
[66] = locus YPL256C, strain CLN2, hits give low values
[67] = locus YPR025C, strain CCL1, hits give low values
[68] = locus YPR106W, strain ISR1, hits give low values
[69] = locus YPR111W, strain DBF20, hits give low values
[70] = strain NNK1, hits give low values
[71] = strain TSCII, hits give low values

Measured: normalized growth

O=C(Nc1ccccc1Sc1ccc(C(F)(F)F)cc1[N+](=O)[O-])C(Cl)Cl
inactive: [1] 0.997 | [2] 0.994 | [3] 0.987 | [4] 0.991 | [5] 0.994 | [6] 1.01 | [7] 0.992 | [8] 0.983 | [9] 0.991 | [10] 0.994 | [11] 0.952 | [12] 1 | [13] 0.998 | [14] 0.993 | [15] 0.985 | [16] 0.958 | [17] 0.959 | [18] 0.995 | [19] 0.996 | [20] 0.986 | [21] 0.955 | [22] 0.983 | [23] 0.964 | [24] 0.963 | [25] 0.909 | [26] 0.985 | [27] 0.973 | [28] 1.02 | [29] 0.864 | [30] 0.995 | [31] 0.894 | [32] 0.945 | [33] 0.961 | [34] 0.999 | [35] 0.933 | [36] 1.01 | [37] 0.949 | [38] 0.934 | [39] 0.946 | [40] 0.996 | [41] 1.01 | [42] 0.907 | [43] 0.947 | [44] 0.915 | [45] 0.938 | [46] 0.998 | [47] 0.953 | [48] 0.984 | [49] 0.986 | [50] 0.959 | [51] 0.993 | [52] 0.96 | [53] 0.989 | [54] 0.99 | [55] 0.903 | [56] 0.99 | [57] 0.907 | [58] 0.97 | [59] 1.05 | [60] 0.935 | [61] 0.997 | [62] 0.984 | [63] 0.991 | [64] 0.958 | [65] 0.992 | [66] 1.02 | [67] 0.997 | [68] 0.996 | [69] 0.967 | [70] 0.976 | [71] 0.992

O=[N+]([O-])c1cc(C(F)(F)F)ccc1Sc1n[nH]c(-c2cc(Cl)cc(Cl)c2)n1
active: [11] 0.537 | [15] 0.578 | [16] 0.329 | [17] 0.716 | [21] 0.207 | [23] 0.678 | [24] 0.541 | [25] 0.129 | [26] 0.147 | [27] 0.131 | [28] 0.231 | [29] 0.472 | [31] 0.228 | [33] 0.15 | [35] 0.203 | [36] 0.16 | [37] 0.298 | [38] 0.426 | [39] 0.201 | [41] 0.601 | [42] 0.223 | [43] 0.164 | [44] 0.602 | [45] 0.293 | [47] 0.399 | [50] 0.133 | [52] 0.497 | [55] 0.14 | [57] 0.194 | [58] 0.164 | [59] 0.673 | [60] 0.155 | [62] 0.32 | [63] 0.26 | [64] 0.255 | [66] 0.166
inactive: [1] 0.925 | [2] 0.954 | [3] 0.951 | [4] 0.936 | [5] 0.935 | [6] 0.95 | [7] 0.917 | [8] 0.987 | [9] 0.94 | [10] 0.937 | [12] 0.944 | [13] 0.896 | [14] 0.943 | [18] 0.909 | [19] 0.929 | [20] 0.954 | [22] 0.933 | [30] 0.929 | [32] 0.811 | [34] 0.939 | [40] 0.94 | [46] 0.925 | [48] 0.926 | [49] 0.931 | [51] 0.949 | [53] 0.948 | [54] 0.935 | [56] 0.943 | [61] 0.939 | [65] 0.948 | [67] 0.952 | [68] 0.944 | [69] 0.908 | [70] 0.917 | [71] 0.919
